Bioassay records (PubChem)
Only some compounds are listed: those with a hit (about 10% of all), similar ones and a draw of the others.
JMJD2A Tudor inh – blocks the human JMJD2A Tudor domain. AlphaScreen JMJD2A-Tudor / H3K4me3 peptide binding. O75164. Potency, µM (top dose mostly 114 µM), hits mostly inhibitors. hit rate 4.4% among 390,000; further: nearly all actives have a fitted effect of over 50% in size
G9a block – G9a (human) methyltransferase inhibition | G9a H3K9 monomethylation, AlphaScreen, 2 h | Q96KQ7 | Potency, µM (highest dose often 102 µM), usual class: inhibitors | hit rate 8.8% among 350,000; further: nearly all actives have a fitted effect of over 75% in size
Target sequence (Q96KQ7 913-1193 limits assumed): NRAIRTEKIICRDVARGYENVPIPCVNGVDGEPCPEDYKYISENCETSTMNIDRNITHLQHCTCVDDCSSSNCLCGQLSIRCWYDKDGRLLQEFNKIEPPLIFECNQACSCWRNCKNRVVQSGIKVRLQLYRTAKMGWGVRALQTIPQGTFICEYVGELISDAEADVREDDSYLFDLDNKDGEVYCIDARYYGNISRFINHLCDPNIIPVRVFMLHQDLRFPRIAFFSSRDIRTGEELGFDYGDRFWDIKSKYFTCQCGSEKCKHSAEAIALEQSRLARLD
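AlphaScreen read-out: biotin-H3K9 peptide (500 nM) methylation by 20 nM enzyme with 20 uM SAM, 2 h at room temperature after 15 min compound preincubation; anti-monomethyl H3K9 antibody plus donor/acceptor beads, 10 min dark.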
BAZ2B block – BAZ2B (human) inhibition. Q9UIF8. AlphaScreen BAZ2B-H3K14Ac peptide displacement. Potency, µM (titrated, usually from 114 µM), most hits filed as inhibitors. hit rate 4.4% among 360,000. AID 504333; further: nearly all actives have a fitted effect of over 60% in size
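AlphaScreen displacement of biotin-H3(5-23)K14Ac peptide (50 nM final) from BAZ2B (50 nM final) in PBS pH 7.4, 0.01% Tween-20; complex preformed 30 min RT, then compounds (top 110 uM) 30 min RT, beads 20 min dark.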
HP1b binding inh – blocks HP1-beta chromodomain binding to methylated histone tails; P83916; AlphaScreen HP1-beta / biotin-H3K9me3 peptide binding; hit rate 0.56% among 390,000; Potency, µM (doses to about 114 µM), most hits filed as inhibitors; further: nearly all actives have a fitted effect of over 70% in size
Target sequence (P83916 whole entry, looked up): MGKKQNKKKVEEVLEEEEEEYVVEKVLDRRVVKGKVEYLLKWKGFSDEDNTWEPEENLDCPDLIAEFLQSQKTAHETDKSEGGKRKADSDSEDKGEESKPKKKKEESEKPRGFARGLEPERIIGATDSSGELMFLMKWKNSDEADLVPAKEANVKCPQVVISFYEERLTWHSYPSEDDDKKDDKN
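HP1-beta protein (50 nM final) preincubated 30 min at room temperature with biotinylated H3(1-18)K9me3 peptide (50 nM) in PBS pH 7.4, 0.01% Tween-20, then compound added for 30 min. AlphaScreen streptavidin donor/nickel chelate acceptor beads (10 ug/mL final), 30 min dark, luminescence read.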
GLS inhibitor – inhibitors of human glutaminase (GLS); O94925; hit rate 0.21% among 410,000; GLS enzymatic activity, qHTS titration; Potency, µM (highest dose often 45.5 µM), hits mostly inhibitors; AID 624170
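Two-point fluorescence kinetic (t0, 30 min RT) for hKGA; glutamate detected via glutamate oxidase–HRP–Amplex Red. Substrate: 1 mM L-glutamine solution; buffer 45 mM KH2PO4, pH 8.2.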
A number is an active result; – = inactive; ? = inconclusive; · = no result shown; [ ] = another dose, or the depositor's remark. The call rests on the fitted dose curve; in most records, active means well fitted curve in the direction sought with a large enough effect; inconclusive means small, poorly fitted or top-dose-only effect, or another doubt; inactive means no such curve, though single readings can be large; an effect the other way counts as inactive or inconclusive.

SMILES | JMJD2A Tudor inh | G9a block | BAZ2B block | HP1b binding inh | GLS inhibitor
COc1ccc2c(c1)C(=O)[C@@H](O)[C@H](c1ccc(OC)c(Br)c1)O2 | – | – | 89µM | – | –
CCOC(=O)c1cc(C#N)c(SCC(=O)c2cc(C#N)c(SC)nc2C)[nH]c1=O | 79.4µM | 50.1µM | – | – | –
Cc1c(NC=C(C#N)C#N)c(=O)n(-c2ccccc2)n1C | – | –[0.501 µM] | – | – | –
O=C(CN1CCN(S(=O)(=O)c2ccc(F)c(Cl)c2)CC1)N1CCNC1=O | 40µM | – | – | – | –
CCNC(=O)C1(C)CCCN(Cc2cccc(Oc3ccccc3)c2)C1 (stereo unspecified) | · | · | · | · | –
Cc1cc(C)nc(NS(=O)(=O)c2ccc(NC(=O)CSc3nc(-c4ccccc4)c(C#N)c(=O)[nH]3)cc2)n1 | – | 79.4µM | · | – | –
CCN(CCNCC(O)COCc1ccc(Cl)cc1)c1cccc(C)c1 (stereo unspecified) | 0.89µM | 7.9µM | 20µM | 40µM | ?
N#CC1=C(SCc2ccccc2)NC2=C(C(=O)CCC2)C1c1ccc2c(c1)OCO2 (stereo unspecified) | 44.7µM | –[2.33 µM] | – | – | –
CC1(C)CC(=O)c2cc(N=C/C(C(=O)c3ccccc3)=C(\O)c3ccccc3)c(=O)oc2C1 | ? | 25µM | – | – | –
O=C(O)CCc1ccc(-c2ccc(F)cc2)n1CC(=O)O | – | 45µM | – | – | –
CC1CCCCN1C(=O)Cn1c(SCC(=O)N(C)c2ccccc2)nc2ccccc21 (stereo unspecified) | – | –[12.7 µM] | – | – | –
O=C(O)CC1Sc2ccccc2NC1=O (stereo unspecified) | – | ? | – | – | –
CSc1ccc(CN2CCC(C)(Oc3ccc(F)cc3)C2)cc1 (stereo unspecified) | · | · | · | · | –
Cc1cc(Cl)cc(Br)c1OCCNCC(C)O (stereo unspecified) | – | –[12.7 µM] | – | – | –
CCc1nc(SCC(=O)O)c(C#N)c2c1CCCC2 | – | – | – | – | –
O=C(c1ccc([N+](=O)[O-])cc1)N1CCN(c2cccc3[nH]ccc23)CC1 | – | 50µM | – | – | –
Cc1cnc(C(=O)OCc2nc3ccsc3c(=O)[nH]2)cn1 | 56.2µM | –[12.7 µM] | 50.1µM | – | 14.1µM
Cc1[nH]n(-c2ccc(Br)cc2)c(=O)c1/C=N/NC(=O)c1ccccc1 | 79µM | ? | 32µM | – | –
CC[C@@]1(C(=O)OC)N[C@H](CN(C)S(=O)(=O)c2ccc(C(F)(F)F)cc2)[C@@H]2C(=O)N(C)C(=O)[C@@H]21 | – | · | · | – | –
Cc1ccc(S(=O)(=O)/N=C(\Sc2ccccc2)c2ccccc2)cc1 | – | –[12.7 µM] | – | – | –
O=[N+]([O-])c1ccccc1/C=N/Nc1nccnc1Cl | ? | – | ? | – | –
O=S(=O)(NCc1ccccc1Cl)c1cccs1 | – | – | – | – | –
Oc1ccc(-c2csc(Nc3ccccn3)n2)c(O)c1 | – | 45µM | – | – | –
CCn1c(CNC(C)=O)nnc1SCC(=O)c1ccc(Br)cc1 | 56µM | 11µM | – | – | –
Cc1ccc(SCc2nc3ncccn3c2Br)cc1 | – | –[12.7 µM] | – | – | –
SMILES | JMJD2A Tudor inh | G9a block | BAZ2B block | HP1b binding inh | GLS inhibitor
O=C1CC(Nc2ccc(N3CCOCC3)cc2)C(=O)N1c1cccc(C(F)(F)F)c1 (stereo unspecified) | ? | 14µM | 56µM | – | –
CC(CC(=O)NC1CCCCC1)S(=O)(=O)c1ccc2c(c1)NC(=O)CO2 (stereo unspecified) | – | ? | – | – | –
Oc1c(Br)cc(/C=N/Nc2ccc(Cl)nn2)cc1Br | ? | 40µM | 50µM | ? | ?
Cc1cc(C(=O)CSc2nc(N)cc(=O)[nH]2)c(C)n1-c1ccc(OC(F)F)cc1 | – | – | – | – | –
COc1ccc(-c2csc(NC(=O)C3CCCO3)n2)cc1 (stereo unspecified) | ? | 13µM | ? | – | –
CC12COC3(C(=O)Nc4ccc(F)cc4)CC1CCC32C (stereo unspecified) | – | – | – | – | –
Cc1csc(=O)n1CCC(=O)OCC(=O)Nc1cc(Cl)ccc1[N+](=O)[O-] | ? | –[12.7 µM] | ? | ? | –
COc1ccc(C(NCC(=O)NC(C)c2ccc(Cl)cc2)c2ccccc2)cc1 (stereo unspecified) | 25µM | –[2.33 µM] | 79µM | ? | –
Cc1ccc(N2C(=O)C3C(C2=O)C(C(=O)c2ccc(Cl)cc2)N2CCCC32)cc1 (stereo unspecified) | –[11.4 µM] | ? | ? | – | –
COc1cccc(C(=O)N(C)c2nnc(-c3ccncc3)s2)c1 | – | 79µM | – | – | –
Cc1cccc(S(=O)(=O)N2CCN(S(=O)(=O)c3ccc4c(c3)OCCO4)CC2)c1 | – | · | · | · | ·
Cc1ccccc1OCCn1cnc2cc([N+](=O)[O-])ccc2c1=O | – | – | ? | – | –
Clc1cccc(CN2CCC3CC2c2cc(N4CCCCC4)ccc23)c1 (stereo unspecified) | 44.7µM | · | · | ? | –
COc1cc(/C=N/NC(=O)c2nonc2C)ccc1O | – | – | – | – | –
COc1ccc(-n2c(=O)c3ccccc3n(Cc3ccc(F)cc3Cl)c2=O)cc1OC | – | – | – | – | –
CCOc1ccc2nc(N3CCCC(C(=O)NCCCN4C(C)CCCC4C)C3)sc2c1 (stereo unspecified) | – | 39.8µM | ? | – | –
CCOc1ccc(OCCOCCOc2ccccc2Cl)cc1 | – | – | – | – | –
C=CC[C@@H](CC(=O)N[C@H](CO)Cc1ccccc1)C(=O)NC[C@H](OC(=O)[C@@H](CC=C)Cc1ccc(F)cc1)c1ccccc1 | – | · | · | – | –
COc1ccccc1NC(=O)COC(=O)c1ccc(S(=O)(=O)NCc2ccco2)cc1 | – | –[12.7 µM] | ? | – | –
COc1ccc(C(=O)C(C)OC(=O)CCN2C(=O)C3CC=CCC3C2=O)cc1 (stereo unspecified) | – | 7.9µM | – | – | –
CCN(CC)c1ccc(C(=C2C=CC(=[N+](CC)CC)C=C2)c2ccc(S(=O)(=O)O)cc2S(=O)(=O)[O-])cc1 | ? | · | · | 22µM | –
COC(=O)Cc1c(C)c2ccc3c(c2oc1=O)CN(Cc1ccc(Cl)cc1)CO3 | – | – | – | – | –
O=C(c1cccs1)N1CCN(Cc2cccc([N+](=O)[O-])c2)CC1 | 20µM | 11µM | 28µM | ? | –
COc1cc(OC)cc(-c2nc3nc(C)c(CCC(=O)Nc4ccc(Cl)cc4)c(C)n3n2)c1 | – | – | – | – | –
Cc1cc(SCC(=O)Nc2ccc(C(F)(F)F)cc2)nc(=O)[nH]1 | – | – | – | – | –
SMILES | JMJD2A Tudor inh | G9a block | BAZ2B block | HP1b binding inh | GLS inhibitor
O=C(Nc1ccc(Cl)c(C(=O)N2CCOCC2)c1)c1ccccc1 | – | 44.7µM | – | – | –
COCc1nnc(NC(=O)c2ccc(S(=O)(=O)N3CCOCC3)cc2)o1 | 31.6µM | · | 17.8µM | – | –
Cc1ccc(C(=O)OCc2nc3ccsc3c(=O)[nH]2)o1 | – | –[2.33 µM] | – | – | –
Cc1ccc(C)c(N2CCN(C(=O)c3cc4ccccn4n3)CC2)c1 | – | 50µM | – | – | –
COc1ccc(Cn2c(=O)c3c(nc(NCCO)n3C)n(C)c2=O)cc1 | – | – | – | – | –
O=C(NCc1ccccc1)C(c1ccncc1)N(C(=O)c1ccccn1)c1ccccc1 (stereo unspecified) | 25.1µM | 22.4µM | 50.1µM | – | –
CC1=C(C(=O)Nc2ccc(C)cc2C)C(c2ccc(Cl)cc2)n2nc(C(=O)OC(C)C)nc2N1 (stereo unspecified) | – | 45µM | – | – | –
Cc1cnc(SCCc2ccncc2)nc1C | · | 8.91µM | – | · | ·
CCc1nn(C)c(-c2n[nH]c(=S)n2N)c1Cl | 35µM | ? | ? | – | –
COc1ccc(C)cc1-n1c(-c2ccc(Cl)cc2)cc2c1CC(C)(C)CC2=O | ? | ? | ? | – | –
O=C(CSc1nnc(-c2ccncc2)o1)c1cccc([N+](=O)[O-])c1 | – | –[12.7 µM] | – | – | –
